The results in this text go back to PubChem BioAssay AID651919 (Sanford-Burnham Center for Chemical Genomics, 2012).

One may read the inhibition as the drop in the measured response relative to a control, in per cent. A high value points to strong suppression.

The assay has as its target C-X-C chemokine receptor type 6 (Homo sapiens) (UniProt O00574). The assay is described as follows: CXCR6 and CXCR5 receptor antagonist panel, profiling panel, selectivity assay for CXCR6 antagonist project, cell-based, CHO-K1 PathHunter beta-arrestin, luminescence, set 4 (AID 651919). The following applies: run 3, at 79 µM (top of the series).

C-X-C chemokine receptor type 6 (Homo sapiens), sequence (O00574 whole entry, looked up): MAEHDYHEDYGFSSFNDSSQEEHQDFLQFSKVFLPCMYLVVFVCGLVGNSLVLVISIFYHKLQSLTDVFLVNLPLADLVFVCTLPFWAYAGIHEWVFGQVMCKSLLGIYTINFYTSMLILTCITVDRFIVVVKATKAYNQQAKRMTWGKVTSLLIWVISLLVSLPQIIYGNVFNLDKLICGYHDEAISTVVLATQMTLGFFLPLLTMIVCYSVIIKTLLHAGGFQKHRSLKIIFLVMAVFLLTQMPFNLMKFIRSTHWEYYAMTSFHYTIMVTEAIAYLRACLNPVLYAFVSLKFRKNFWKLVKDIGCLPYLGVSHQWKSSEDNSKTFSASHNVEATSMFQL

In turn, `COc1cc(C(=O)NC2CC3CCCC(C2)N3CC(=O)Nc2ccccc2)cc(OC)c1OC` (configuration not stated) yielded an inhibition of 92.7%.

Consider `COc1cc(C(=O)NC2CC3CCCC(C2)N3CC(=O)Nc2ccccc2Cl)cc(OC)c1OC` (configuration not stated), for which the inhibition amounted to 99.1%.
